High-throughput results: PubChem BioAssay, Small Molecule Screening Facility, UW Madison
RMI FANCM FP: inhibitors of human RMI core complex binding to FANCM MM2; Fluorescence polarization, RMI core complex with F-MM2 peptide; stronger effect = lower value; FP signal (polarization) at 33 µM; hit rate 0.58% among 70,000; in the data active means FP signal below about 40
The depositor's hits bear a star; ! = not confirmed by another sample. The sample as a whole holds a higher share of hits than the screen did.

SMILES	RMI FANCM FP
COc1ccc(N2CCN(CCNC(=O)C(=O)Nc3ccc(F)c(Cl)c3)CC2)cc1	65
Cc1cc(NC(=O)C2CCN(S(=O)(=O)c3ccc(Cl)s3)CC2)on1	65
CCOc1ccc(-c2csc(N/N=C\c3ccc(OC)c(OC)c3)n2)cc1	16*
Cc1cc(-c2nnc(NC(=O)c3ccc4c(c3)OCCO4)o2)nn1C	73
O=Cc1cccc2cccnc12	60
O=C(O)c1cccc2cccc(C(=O)O)c12	53
CC(C)=CCSc1nnc(C)c(=O)[nH]1	62
CC1(C)S[C@@H]2C(N3C(=O)[C@@H](c4ccccc4)NC3(C)C)C(=O)N2[C@H]1C(=O)O (stereo partly drawn)	65
C=CCn1c(=NC(=O)/C=C\c2cc(OC)c(OC)c(OC)c2)sc2cc(S(C)(=O)=O)ccc21	72
Oc1ccc(-c2[nH]ncc2Oc2ccccc2)c(O)c1O	31*
N#C/C(=C\c1cn[nH]c1-c1ccccc1)c1nc2ccccc2s1	68
Cn1c(-c2nc(C(=O)NN3CCOCC3)cs2)cc2ccccc21	3*
COCCN1CCCc2ccc(NS(=O)(=O)c3ccc(OC)cc3)cc21	58
CC(C)=CCSc1nnc2c(n1)[nH]c1ccccc12	64
O=C(NC(C(=O)c1ccccc1)n1cccnc1=O)c1ccccc1 (stereo not drawn)	59
COc1cc2cc3c4cc(OC)c(OC)cc4cc[n+]3c(C)c2cc1OC	12*!
CCC1CCCCN1S(=O)(=O)c1ccc(C(=O)Nc2nc(-c3cc4cccc(OC)c4o3)cs2)cc1 (stereo not drawn)	19*
c1csc(-c2ccn[nH]2)c1	55
O=C(Cc1csc(SCc2ccc(Br)cc2)n1)NCc1ccccn1	27*
OCCN=Cc1cc(Cl)cc(Cl)c1O	36
CSc1cccc(C(=O)Nc2nnc(-c3cc(C)ccc3C)o2)c1	52
CSC1=NCCN1C(=O)c1ccccc1Br	62
CCCCCC(=O)N=Nc1c(O)[nH]c2ccc([N+](=O)[O-])cc12	65
CCCN1CCCc2cc(CCNC(=O)CC(C)(C)C)ccc21	77
C=CCN1C(=O)C(Cc2ccccc2)S/C1=N/N=C\c1ccccc1 (stereo not drawn)	54
SMILES	RMI FANCM FP
COc1ccc(C(=O)CN2CCN(CCN3C(=O)c4cccc5cccc(c45)C3=O)CC2)cc1	25*
CCCN1CCCc2cc(CCNS(=O)(=O)c3ccc(OC)c(F)c3)ccc21	192
N#C/C(=C\c1ccc(O)c(O)c1)C(=O)c1ccc(O)c(O)c1	93
c1ccc2c(c1)nc1n2CCN1	65
CCn1nc(C(=O)Nc2nc(-c3ccc(F)cc3)cs2)cc1C	65
COc1ccc(-c2nnc3ccc(OCCNC(=O)c4ccc(C)c(C)c4)nn23)cc1	67
Oc1c(Br)cc(Br)cc1C=Nc1cccc(Cl)c1	20*
COc1ccc(N2CCN(c3ncnc4c3cnn4CCNC(=O)C3CCCC3)CC2)cc1	62
Cc1ccc(C(=O)Nc2sc3c(c2-c2nc4ccccc4s2)CCN(C(C)C)C3)c(C)c1	36
O=C(CN1C(=O)/C(=C\c2cccs2)SC1=S)Nc1cccc(Br)c1	59
CC(C)(C)c1cc(N2CCN(C3CCCC3)CC2)n2ncc(-c3ccccc3)c2n1	60
Cc1ccc2c(CC(=O)NC(C)C)cc(=O)oc2c1	64
O=C(NCc1ccc2[nH]c3c(c2c1)CCCC3)c1cccs1	45
O=c1cc(-c2ccccc2)oc2cc(O)cc(O)c12	55
COc1ccccc1CCNC(=O)Cc1csc(Nc2ccccc2)n1	65
COc1cccc(OC)c1C(=O)NCC(c1ccc2c(c1)CCN2C)N1CCCC1 (stereo not drawn)	67
O=C(OCC(O)CO)c1ccccc1Nc1ccnc2cc(Cl)ccc12 (stereo not drawn)	-4*!
COc1cn2c(cc1=O)C(=O)N(CCNC(=O)COc1ccc(C)cc1)CC2	63
O=C(NCc1ccccn1)C(=O)NCC(c1ccc2c(c1)OCO2)N1CCOCC1 (stereo not drawn)	55
CC(C)N1CCc2c(sc(NC(=O)c3ccc(S(=O)(=O)N4CCCCCC4)cc3)c2-c2nc3ccccc3s2)C1	3
COCCN1CCCc2ccc(NS(=O)(=O)c3cc(C)c(C)cc3OC)cc21	60
CCOC(=O)c1c(NC(=O)c2ccc(Br)s2)sc(C)c1C	79
CC(c1ccccc1)N1C(=O)/C(=C\c2cccnc2)SC1=S (stereo not drawn)	26*
COc1ccc(N2CCCS2(=O)=O)cc1NS(=O)(=O)c1cc(C)c(C)cc1C	58
Cc1nc(Cl)c2c3c(sc2n1)CCCC3	57
SMILES	RMI FANCM FP
C[C@H](CCC(=O)O)[C@H]1CCC2C3C(CC[C@@]21C)[C@@]1(C)CC[C@@H](O)C[C@H]1C[C@@H]3O (stereo partly drawn)	63
COc1ccc(NC2=CC(=O)C=CC2=O)cc1	30*
CCOC(=O)c1c(N)oc2c(-c3ccc(C)cc3)c3c(C(=O)OCC)c(N)oc3cc12	22*
Cn1c(Cc2nn(C)c(=O)c3ccccc23)nnc1SCC(=O)Nc1ccc(Cl)cc1Cl	63
CC1=CC(=NS(=O)(=O)c2cccc([N+](=O)[O-])c2)C=CC1=O	-23*
Cc1cc(F)ccc1S(=O)(=O)NCCCc1ccc(N(C)C)cc1	73
O=C(Cc1csc(Nc2cccc(C(F)(F)F)c2)n1)NCc1ccccn1	44
